Measurements: PubChem BioAssay (NCI)
The panel holds about 79,000 compounds, 15% with a hit somewhere; the sample as a whole holds those more often. Calls of active or inactive are those of the source. Cut-off read from the data, not from the text of the source: active = growth inhibition above about 70%; inactive = the rest.

Tests used:
[1] = NCI Yeast Anticancer Drug Screen. Data for the rad50 strain (AID 155);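 note: 0% = growth of vehicle-only cultures of the same strain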; settings: S. cerevisiae rad50 strain growth inhibition, hits give high values
In short: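 Genetically altered yeast (DNA repair pathway); compound treatment; growth inhibition vs vehicle ctrl.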

[2] = NCI Yeast Anticancer Drug Screen. Data for the mec2-1 strain (AID 157); settings: S. cerevisiae mec2-1 strain, hits give high values
In short: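 Growth inhibition is read against vehicle-treated controls after compound exposure of the mec2-1 yeast strain, which is defective in DNA damage repair or cell cycle control.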

[3] = NCI Yeast Anticancer Drug Screen. Data for the sgs1 mgt1 strain (AID 161);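 note: 0% = growth of cultures given vehicle only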; settings: S. cerevisiae sgs1 mgt1 strain, hits give high values
In short: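 Compounds are added to genetically altered yeast, and growth is compared with cultures given vehicle alone to give percent inhibition.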

[4] = NCI Yeast Anticancer Drug Screen. Data for the cln2 rad14 strain (AID 165);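 note: 0% = growth equal to vehicle treated cultures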; settings: S. cerevisiae cln2 rad14 strain, hits give high values
In short: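 Growth inhibition, relative to vehicle-treated controls, is the read-out. The test organism is a yeast strain with defined genetic alterations, cln2 rad14.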

[5] = NCI Yeast Anticancer Drug Screen. Data for the bub3 strain (AID 167); settings: S. cerevisiae bub3 mutant strain, hits give high values
In short: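 Yeast carrying a defined mutation is treated with each compound, and growth is compared with that of vehicle-exposed cells to give inhibition.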

[6] = NCI Yeast Anticancer Drug Screen. Data for the mlh1 rad18 strain (AID 175); settings: S. cerevisiae mlh1 rad18 strain growth inhibition, hits give high values
In short: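 Cells of a genetically altered yeast strain, deficient in DNA damage repair, were treated with compound. Their growth was then compared with that of vehicle-treated cultures to give inhibition.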

[7] = at 5.0 µM (retest, dose inferred, filed as 0.5)
[8] = at 50.0 µM (retest, dose inferred, filed as 5.0)

Measured: growth inhibition

CC12CCC(C)(c3cc(O)c(O)cc31)c1cc(O)c(O)cc12
inactive: [1]; [7] -4% | [1]; [8] 4% | [1]; at 50.0 µM 52.3% | [2]; [7] -1% | [2]; [8] -1% | [2]; at 50.0 µM 31.4% | [3]; [7] -1% | [3]; [8] 4% | [3]; at 50.0 µM 37% | [4]; [7] 2% | [4]; [8] 19% | [4]; at 50.0 µM 57.5% | [5]; [7] 4% | [5]; [8] 33% | [5]; at 50.0 µM 43.9% | [6]; [7] -1% | [6]; [8] 22%
active: [6]; at 50.0 µM 70.1%

Nc1ccc(Cl)cc1C(=O)c1ccccc1Cl
active: [1]; [8] 99% | [1]; at 50.0 µM 97.4% | [2]; [8] 99% | [2]; at 50.0 µM 97.2% | [3]; [8] 99% | [3]; at 50.0 µM 97.5% | [4]; [8] 98% | [4]; at 50.0 µM 80.8% | [5]; [8] 99% | [5]; at 50.0 µM 87.5% | [6]; [8] 99% | [6]; at 50.0 µM 96.8%
inactive: [1]; [7] -3% | [2]; [7] -3% | [3]; [7] -2% | [4]; [7] -9% | [5]; [7] -12% | [6]; [7] -1%

ClCCN(CCCl)c1ccc(C2N(Cc3ccc(N(CCCl)CCCl)cc3Cl)CCCN2Cc2ccc(N(CCCl)CCCl)cc2Cl)cc1
active: [1]; [8] 99% | [1]; at 50.0 µM 96.2% | [2]; [8] 99% | [2]; at 50.0 µM 98.8% | [3]; [8] 99% | [3]; at 50.0 µM 97.5% | [4]; [8] 99% | [5]; [8] 99% | [6]; [8] 99% | [6]; at 50.0 µM 98.2%
inactive: [1]; [7] 2% | [2]; [7] -3% | [3]; [7] -1% | [4]; [7] -7% | [4]; at 50.0 µM 22.1% | [5]; [7] 1% | [5]; at 50.0 µM 37% | [6]; [7] 9%

CC1CCOC(=O)/C=C/C=C/C(=O)OC2CC3OC4C5OC5(C)C(O)CC4(COC(=O)C1O)C2(C)C31CO1 (configuration not stated)
active: [1]; [8] 95% | [1]; at 50.0 µM 90.3% | [2]; [8] 90% | [2]; at 50.0 µM 92% | [3]; [8] 95% | [3]; at 50.0 µM 91.5% | [4]; [8] 97% | [4]; at 50.0 µM 89.5% | [5]; [8] 95% | [5]; at 50.0 µM 89.2% | [6]; [8] 94% | [6]; at 50.0 µM 89.4%
inactive: [1]; [7] 16% | [2]; [7] 27% | [3]; [7] 21% | [4]; [7] 42% | [5]; [7] 18% | [6]; [7] 17%

C1CC[N-]CC1.[Cl][Au]([Cl])[Cl]
active: [1]; [8] 93% | [1]; at 50.0 µM 93.3% | [3]; [8] 89% | [3]; at 50.0 µM 93% | [4]; [8] 74% | [5]; [8] 76% | [6]; [8] 94% | [6]; at 50.0 µM 96.8%
inactive: [1]; [7] 42% | [2]; [7] 15% | [2]; [8] 63% | [2]; at 50.0 µM 65.5% | [3]; [7] 26% | [4]; [7] 31% | [4]; at 50.0 µM 60.4% | [5]; [7] 25% | [5]; at 50.0 µM 48.9% | [6]; [7] 34%

Cc1ccc2c[c]1[Hg][CH2]COS2(=O)=O
inactive: [1]; [7] 33% | [2]; [7] 16% | [3]; [7] 48% | [4]; [7] 9% | [5]; [7] -2% | [6]; [7] 24%
active: [1]; [8] 98% | [1]; at 50.0 µM 94.7% | [2]; [8] 99% | [2]; at 50.0 µM 98% | [3]; [8] 99% | [3]; at 50.0 µM 97.5% | [4]; [8] 98% | [4]; at 50.0 µM 98.7% | [5]; [8] 99% | [5]; at 50.0 µM 99.2% | [6]; [8] 97% | [6]; at 50.0 µM 98.2%

Nc1nc(N)c(-c2ccc(Cl)c(Cl)c2)c(CCc2ccc(CNC(=O)Nc3ccc(S(=O)(=O)F)cc3)cc2)n1
active: [3]; at 50.0 µM 79.8% | [6]; [8] 82% | [6]; at 50.0 µM 84.7%
inactive: [1]; [7] 4% | [1]; [8] 28% | [1]; at 50.0 µM 56.8% | [2]; [7] 0% | [2]; [8] 19% | [2]; at 50.0 µM 34% | [3]; [7] -4% | [3]; [8] 35% | [4]; [7] 1% | [4]; [8] 40% | [4]; at 50.0 µM 25.8% | [5]; [7] -1% | [5]; [8] 25% | [5]; at 50.0 µM 25% | [6]; [7] 4%

CN(C)CCCNc1ccnc2c(COC(=O)N(CCCl)CCCl)ccc([N+](=O)[O-])c12
active: [3]; [8] 75% | [3]; at 50.0 µM 74.2% | [6]; [8] 82% | [6]; at 50.0 µM 84.7%
inactive: [1]; [7] 15% | [1]; [8] 33% | [1]; at 50.0 µM 52.5% | [2]; [7] 23% | [2]; [8] 41% | [2]; at 50.0 µM 53.7% | [3]; [7] 34% | [4]; [7] 22% | [4]; [8] 63% | [4]; at 50.0 µM 43.6% | [5]; [7] 10% | [5]; [8] 42% | [5]; at 50.0 µM 38.1% | [6]; [7] 22%

CC(=O)[O-].CC(=O)[O-].O=C(N/N=C/c1cc(Cl)cc(Cl)c1[OH2+])c1ccncc1.[Mn+2]
inactive: [1]; [7] 24% | [2]; [7] 40% | [3]; [7] 40% | [4]; [7] 1% | [5]; [7] 11% | [6]; [7] 3%
active: [1]; [8] 96% | [1]; at 50.0 µM 97.8% | [2]; [8] 98% | [2]; at 50.0 µM 97.2% | [3]; [8] 92% | [3]; at 50.0 µM 98% | [4]; [8] 95% | [4]; at 50.0 µM 97% | [5]; [8] 96% | [5]; at 50.0 µM 97.5% | [6]; [8] 95% | [6]; at 50.0 µM 98.2%
